97 molecules from PubChem BioAssay AID1209 (Sanford-Burnham Center for Chemical Genomics, 2008) can be followed below.

Screen size: about 190,000 compounds; about 810 (0.43%) were called active. No stated cut-off is given here; in the data, active means inhibition above about 50%; inactive means the rest. Shown is part of a subset that was picked to be rich in actives.

As usually defined, the inhibition is the change of the read-out against control, counted positive when it falls.

For the test, the target named is Mannose-6-phosphate isomerase (Homo sapiens) (UniProt P34949). In words: inhibitors of human PMI, primary screen, biochemical, fluorescence intensity, coupled assay (AID 1209).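 Further: plate controls were DMSO vehicle for no effect and wells lacking substrate for full effect.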 Particulars: purified PMI enzyme, at 20 µM, hits give high values.
Sequence of Mannose-6-phosphate isomerase (Homo sapiens) (P34949 whole entry, looked up): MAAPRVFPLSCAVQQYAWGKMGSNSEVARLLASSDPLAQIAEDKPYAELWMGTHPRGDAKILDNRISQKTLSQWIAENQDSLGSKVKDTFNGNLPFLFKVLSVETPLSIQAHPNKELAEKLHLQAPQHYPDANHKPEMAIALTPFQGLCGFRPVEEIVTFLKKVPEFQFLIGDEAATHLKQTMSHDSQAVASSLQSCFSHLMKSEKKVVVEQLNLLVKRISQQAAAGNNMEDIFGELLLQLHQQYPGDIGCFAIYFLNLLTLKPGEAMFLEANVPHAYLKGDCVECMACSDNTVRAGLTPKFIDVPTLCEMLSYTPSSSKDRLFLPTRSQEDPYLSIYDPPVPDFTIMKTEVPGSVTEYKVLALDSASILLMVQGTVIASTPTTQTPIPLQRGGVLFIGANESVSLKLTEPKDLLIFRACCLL
For `CCOc1cccc(OCCOCCOc2ccccc2C(C)=O)c1`, the inhibition was 4.1% (inactive). As for `O=C(COC(=O)C(Cc1ccccc1)NC(=O)c1ccc(Cl)cc1)c1ccc(Cl)cc1` (configuration not stated), the figure is 111% (active). Turning to `COCCN(CCOC)c1nc(N)c2c(N)nc3c(c2c1C#N)CC(=O)N3Cc1ccc(Cl)cc1`, the inhibition is 20.6% (inactive). In the case of `CC1=C(C(=O)Nc2ccccn2)C(c2ccccc2Cl)NC(=S)N1` (configuration not stated) it was -6.6% (inactive); in that of `COc1ccc(C2NC(=O)NC3=C2CCc2ccccc23)cc1` (configuration not stated), 70.7% (active); in that of `Oc1ccc(/C=N/Nc2cc(N3CCCC3)nc(N3CCCC3)n2)cc1`, 32% (inactive). For the molecule `CC(C)(C)NC(=O)c1cc(-c2ccccc2)n[nH]1`, the inhibition is 70.1% (active). With `O=C1COc2ccc(C(=O)/C=C/c3ccccc3)cc2N1`, the inhibition was 7.8% (inactive).

For `CCCCCCCNC(=O)COc1ccc2c(c1)C(=O)CC(C)(C)O2`, the inhibition was 2.9% (inactive). As for `CC(C)N=c1scc(-c2cccs2)n1/N=C/c1ccc(O)c(O)c1O`, the figure is 75.9% (active). In the case of `Cc1nn(C)c(C)c1N1C(=O)c2cccc3c(Br)ccc(c23)C1=O` it was -0.5% (inactive); in that of `Cc1cc2cc(C=C(C#N)C#N)c(Cl)nc2cc1C`, 20.3% (inactive); in that of `Cc1[nH]n(-c2cccc3ccccc23)c(=O)c1C=Nc1ccc2[nH]c(=O)[nH]c2c1`, 14.6% (inactive).

Regarding `COc1ccc(CCNC(=O)c2nnn(-c3cccc(C)c3)c2N)cc1OC`, the inhibition was 4.4% (inactive).

For `COc1ccc(OC)c(S(=O)(=O)Nc2cccc(C(C)=O)c2)c1`, the inhibition is 4.2% (inactive). In the case of `NC(=S)Nn1c(CCC(=O)O)ccc1-c1ccccc1` it was 14.4% (inactive); in that of `COc1ccc(Cl)cc1Nc1ncnc2sc(C)c(S(=O)(=O)N3CCC(C)CC3)c12`, 5.4% (inactive).

As to `COc1cc(/C=C/C(=O)OCC(=O)Nc2cc(C(F)(F)F)ccc2N2CCOCC2)ccc1O`, the inhibition was 13% (inactive). For `Cc1[nH]n(-c2ccccc2)c(=S)c1C=Nc1ccc([N+](=O)[O-])cc1`, the inhibition was 69.1% (active). In the case of `CCOC(=O)N1CCN(c2cc(N(C)CCO)c([N+](=O)[O-])c3nonc23)CC1` it was 20.8% (inactive); in that of `CCOC(=O)c1c(NC(=O)CCl)sc(C(=O)N(CC)CC)c1C`, -11.1% (inactive); in that of `NC(=O)c1ccc(N=C2C(=O)Nc3ccc([N+](=O)[O-])cc32)cc1`, 52.5% (active).

Take `O=C(/C(=N/N=C/c1ccc(O)c(O)c1O)c1ccccc1)c1ccccc1`: the inhibition is 55.5% (active).

In the case of `O=C(Nc1ccc(N2CCN(c3ccccc3)CC2)c(F)c1)C1CC1`, the inhibition is -5.7% (inactive). As for `CCOC(=O)c1c(N)sc(C(N)=O)c1C`, the inhibition was -5.6% (inactive). With `CCN1CCN(C(=O)c2oc(=O)c3ccccc3c2-c2ccc(C)cc2)CC1`, the inhibition was -1.6% (inactive).

`CCOC(=O)C(=O)Nc1sc(C(=O)N2CCOCC2)c(C)c1C#N`: the inhibition was 2.7% (inactive). In the case of `NS(=O)(=O)c1ccc(NC(=S)NCc2ccco2)cc1` it was 55.4% (active); in that of `COc1ccccc1-n1c(SCc2cc(=O)oc3cc(O)ccc23)nc2ccccc2c1=O`, 8.3% (inactive).

For the molecule `Cc1ccc(C(=O)N(C)c2ccc(OCC(=O)N3c4ccc(C)cc4C4CN(C)CCC43)cc2)cc1` (configuration not stated), the inhibition was 1.9% (inactive). As for `CCOC(=O)c1c(-c2ccncc2)csc1N`, the figure is 23.6% (inactive). Consider `NS(=O)(=O)c1ccc(CCNC(=O)CSc2ccc3ccccc3c2)cc1`, for which the inhibition is -13.1% (inactive). As to `COc1ccc(C(=O)N/N=C(/C)c2cccc(NC(=O)C(F)(F)F)c2)cc1`, the inhibition was 0.4% (inactive). On to `CC1(C)C/C(=N\O)c2cc3c(nc2C1)CCCC3`, for which the inhibition is -3% (inactive). As for `O=C(NCCc1c[nH]c2ccccc12)C(=O)NCC1OCCN1S(=O)(=O)c1ccc(Cl)cc1` (configuration not stated), the figure is 10% (inactive); as for `CCO/N=C(\C)c1c(O)c(CC)c(-c2ccccc2)n(-c2ccccc2)c1=O`, 9.9% (inactive); as for `Cc1cccc(N2CC(O)(c3cccs3)[N+]3=C2CCCC3)c1` (configuration not stated), -8.7% (inactive). On to `c1cc(Nc2cccc3nccnc23)c2nccnc2c1`, for which the inhibition is 28.5% (inactive).

As to `CC1=NN(c2ccccc2)C(=O)/C1=C/C=C/c1ccc(N(C)C)cc1`, the inhibition is 14.6% (inactive). On to `Cc1ccc(Nc2nc(=O)c3cccnc3s2)cc1`, for which the inhibition is 1.7% (inactive). As for `CCn1c(SCC(=O)N2CCN(c3ccc(F)cc3)CC2)nnc1-c1ccncc1`, the figure is 8.1% (inactive); as for `CCn1nc(CC(=O)Nc2nnc(CC(=O)N3CCCC3)s2)c2ccccc2c1=O`, 50.5% (active). As for `CCOC(=O)CSc1nc(C(C)(C)C)cc(C(F)(F)F)c1C#N`, the figure is 5.9% (inactive). In the case of `Cc1ccsc1C=C1C(=O)c2ccccc2C1=O` it was 1.2% (inactive); in that of `CN1C(=O)/C(=C/c2ccc(-c3ccccc3[N+](=O)[O-])o2)SC1=Nc1ccc(Cl)c(C(=O)O)c1`, 3% (inactive); in that of `Oc1[nH]c2ccccc2c1C=NCC1CCCO1` (configuration not stated), -2.9% (inactive). For the molecule `O=C(Cc1ccc(F)cc1)OCC(=O)c1cc2ccccc2o1`, the inhibition is 9% (inactive). With `CCOC(=O)c1c(C)oc2c1c(CN1CCN(CCO)CC1)c(O)c1ccccc12`, the inhibition was 57.7% (active). In the case of `CNc1nc2[nH]c(=O)c3c(c2s1)OC(N)=C(C#N)C3c1cccc(F)c1` (configuration not stated) it was 39.7% (inactive); in that of `COC(=O)c1cn(C(=O)c2ccc(C)cc2)c2ccccc12`, 12.6% (inactive). As to `CNC(=S)N1CCc2cc(OC)c(OC)cc2C1COc1ccc(F)cc1` (configuration not stated), the inhibition is 10.3% (inactive). For `COc1cccc(C(=O)NC(C)C(c2cccs2)N2CCN(C)CC2)c1` (configuration not stated), the inhibition was 4.2% (inactive).

For the molecule `COc1cc(C(=O)O/N=C2/C=CC(=O)C(C)=C2C)cc(OC)c1OC`, the inhibition was 35.6% (inactive).

For the molecule `O=C(NCc1ccc(F)cc1)C(c1cccs1)N(C(=O)c1csnn1)C1CC1` (configuration not stated), the inhibition is 0.7% (inactive). As to `O=C(CCNc1ccc(Br)cc1)c1cccc([N+](=O)[O-])c1`, the inhibition is 36% (inactive). In the case of `C=CCSc1nc2sc3c(c2c(=O)n1CC=C)CCc1ccccc1-3` it was 10.5% (inactive). On to `CC(=O)Nc1ccc(C2=NN(Cc3nnc(-c4ccccc4)o3)C(=O)SC2)cc1`, for which the inhibition is 2.2% (inactive). In the case of `CCOC(=O)c1ccc(N2C(=O)CC(N(C)CCc3ccc(OC)c(OC)c3)C2=O)cc1` (configuration not stated), the inhibition is 16.4% (inactive).

Regarding `O=C(Nc1ccc(S(=O)(=O)N2CCOCC2)cc1)c1ccc2c(c1)S(=O)(=O)c1ccccc1C2=O`, the inhibition is -4.6% (inactive). As for `Cc1c(Cc2ccc3c(c2)OCO3)sc(NC(=O)c2ccc3ccccc3c2)c1C(N)=O`, the figure is 43.1% (inactive); as for `Cc1snc(SCC(=O)c2ccc(F)cc2)c1C#N`, -11.6% (inactive); as for `O=C(Cc1csc(N2CCOCC2)n1)N/N=C/c1cccc(O)c1`, 3.3% (inactive). For `Oc1c(C(Nc2ccccn2)c2ccccn2)ccc2cccnc12` (configuration not stated), the inhibition was 6.9% (inactive). In the case of `COC(=O)C(C)(C)ONC(=O)Nc1ccc(Br)cc1` it was 17.3% (inactive); in that of `CCOC(=O)C1C(c2ccc(O)c(OC)c2)NC(=S)NC1(O)C(F)(F)F` (configuration not stated), -3% (inactive). As for `CC(Nc1oc(-c2ccco2)nc1C#N)c1ccccc1` (configuration not stated), the figure is 13.7% (inactive); as for `Cc1c(C(=O)NN)sc(-c2ccccc2)c1C#N`, -23.8% (inactive). Take `Cc1ccccc1Cn1ccc(NC(=O)c2cnn3cccnc23)n1`: the inhibition was 10.4% (inactive). In the case of `CCOC(=O)c1cc2sccc2n1CC(=O)Nc1ccc(OC)cc1OC` it was 16% (inactive); in that of `COc1ccc(CC(=O)O)cc1O`, 2.3% (inactive). As for `O=[N+]([O-])c1ccc(N/N=C/c2ccc(O)c(O)c2O)c(S(=O)(=O)N2CCOCC2)c1`, the figure is 82.3% (active); as for `COc1ccc(CC(=O)Nc2ccc(S(=O)(=O)NCC3CCCO3)cc2)cc1` (configuration not stated), 2.9% (inactive); as for `Cc1cc(NCCCN2CCOCC2)n2nc(C)c(-c3ccccc3)c2n1`, -1.9% (inactive).

`CCOC(=O)Cc1csc(NC(=O)NC2(C(F)(F)F)Oc3ccc(Cl)cc3O2)n1` (configuration not stated): the inhibition is 51.8% (active).

As to `NS(=O)(=O)c1ccc(NC(=S)NNC(=O)c2cccs2)cc1`, the inhibition is 63.3% (active). Consider `COc1ccc(O)c(/C=N/n2c(-c3ccco3)csc2=Nc2cccnc2)c1`, for which the inhibition is 11.8% (inactive). As for `C=CCOC(=O)C1=C(C)NC(=S)NC1/C=C/c1ccccc1` (configuration not stated), the figure is 2.3% (inactive); as for `Cc1ccc2[nH]c(=O)c(C(c3nnnn3C3CCCC3)N3CCCc4ccccc43)cc2c1` (configuration not stated), 57.3% (active). Consider `OCCN(CCO)c1ccc(C(c2ccccc2Cl)c2ccc(N(CCO)CCO)cc2Cl)c(Cl)c1`, for which the inhibition was 22.1% (inactive).

Regarding `COCCN(C(=O)Cn1nnc2ccccc21)C(C(=O)NC1CCCC1)c1ccc(OC)cc1OC` (configuration not stated), the inhibition is -10.6% (inactive). In the case of `COC(=O)c1c(N2C(=O)CC(Sc3ccccc3C(=O)O)C2=O)sc(C)c1C` (configuration not stated) it was -16.2% (inactive). As for `CCCC(C(=O)O)N1C(=O)/C(=C2\C(=O)N(C)c3ccccc32)SC1=S` (configuration not stated), the figure is 16.5% (inactive).

For `Cc1ccc(Oc2ccc(NC(=O)c3ccco3)cc2)cc1`, the inhibition is 6.1% (inactive). As for `COC(=O)c1ccc(C2C(Oc3ccc(OC)cc3)C(=O)N2CCc2ccc(F)cc2)cc1` (configuration not stated), the figure is -0.6% (inactive); as for `CCn1c2ccccc2c2nc3cc(S(=O)(=O)N4CCOCC4)ccc3nc21`, 70.3% (active). As for `O=C(NNC(=O)C1C2CCC(C2)C1C(=O)O)c1cccc(Cl)c1` (configuration not stated), the figure is -7.9% (inactive).

For the molecule `CCOc1ccc(S(=O)(=O)NCc2ccccc2)cc1C(N)=O`, the inhibition was 8.4% (inactive). As for `CCOc1ccc(N2C(=O)CCC2=O)cc1`, the figure is 6.4% (inactive); as for `O=C(NC1CCCCC1)C(c1ccc(O)c(O)c1)N(C(=O)Cn1nnc2ccccc21)c1cccc(O)c1` (configuration not stated), 47.5% (inactive); as for `CCOc1cc(C(=S)N2CCOCC2)ccc1OC`, 3.4% (inactive). As for `CCOC(=O)c1sc(N/N=C/c2ccccc2)nc1C`, the figure is 60.3% (active); as for `COc1ccc(NC(=O)C(C)Oc2ccc(/C(C)=N\O)cc2)cc1` (configuration not stated), -0.3% (inactive); as for `COCCn1c(Cc2ccccc2)nnc1SCC(=O)Nc1cc(C)on1`, 3.8% (inactive).

On to `Nc1ccc(S(=O)(=O)NC2(C(F)(F)F)NC(=O)N(c3ccccc3Cl)C2=O)cc1` (configuration not stated), for which the inhibition is 3.9% (inactive). In the case of `O=C(O)CCC(=O)NNC(=O)CCC(=O)Nc1ccccc1` it was 13.6% (inactive); in that of `CCOc1ccc(NC(=O)NCC2CCN(c3ccc(OC)cc3)C2)cc1` (configuration not stated), 23.3% (inactive); in that of `C/C(N)=C(/C#N)C(=O)CSc1nn(-c2ccc(Cl)cc2)c(=S)s1`, 5.6% (inactive).
